EBV gp42 block: EBV gp42 inhibition. AID 1085. inhibition, % (tested at 21.74 µM). Q1HVG2. actives 0.42% (n = 220,000). Fluorescence polarization binding assay, mP read-out; in the data active = inhibition above about 50%
GLD-1 TGE inh: GLD-1-TGE RNA interaction inhibition (C. elegans); Q17339; purified GLD-1 + fluorescein TGE RNA, fluorescence polarization; inhibition, % at 5.96 µM; actives 0.44% (n = 320,000);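 active = percent inhibition above a per-plate cutoff, the plate mean of test compounds plus 3 SD, cut at about 30% in these data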
Target sequence (Q17339 whole entry, looked up): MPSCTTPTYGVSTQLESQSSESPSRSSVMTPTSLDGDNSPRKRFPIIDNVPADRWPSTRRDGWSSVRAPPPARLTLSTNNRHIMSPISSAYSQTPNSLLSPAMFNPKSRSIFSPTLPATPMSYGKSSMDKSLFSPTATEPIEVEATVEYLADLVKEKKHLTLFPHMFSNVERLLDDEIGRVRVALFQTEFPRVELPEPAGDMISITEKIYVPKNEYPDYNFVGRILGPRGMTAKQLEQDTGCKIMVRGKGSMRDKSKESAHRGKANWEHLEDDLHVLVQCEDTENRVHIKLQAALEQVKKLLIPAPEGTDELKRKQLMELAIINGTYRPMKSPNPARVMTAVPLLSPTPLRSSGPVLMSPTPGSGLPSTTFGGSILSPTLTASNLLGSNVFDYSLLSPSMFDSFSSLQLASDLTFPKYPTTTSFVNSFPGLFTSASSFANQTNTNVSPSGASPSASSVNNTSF
MCL1-BIM inh: disrupts human MCL1 binding to BIM-BH3 peptide; Q07820; GST-MCL1 / FITC-Bim-BH3 fluorescence polarization; inhibition, % at 10.9 µM; actives 0.68% (n = 320,000); AID 2057;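 active = inhibition above the mean inhibition of all tested compounds plus 3 SD, set per campaign, cut at about 40% in these data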;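 also: higher means more loss of mP so more displacement of Bim peptide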
E coli Lon inh: inhibits E. coli Lon protease | actives 0.42% (n = 360,000) | P0A9M0 | purified E. coli Lon protease, fluorescence polarization | inhibition, % at 7.94 µM; in the data active = inhibition above about 13%, passing the limit was not always enough
MEX-5 binding: C. elegans MEX-5 TCR-2 RNA binding activity; AID 1832; actives 0.38% (n = 300,000); Q9XUB2; activity score (negative = inhibition of binding), % at 10 µM; MEX-5/FITC-TCR2 RNA binding, fluorescence polarization; hits give low values;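 active = inhibition past about -25% in most replicates, and total fluorescence under double the plate's negative control median, limit read from the data; inconclusive = replicates evenly split on the limit, or fluorescence at least double controls; inactive = too little inhibition in most replicates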
Bcl-xL primary: Bcl-xL (human) inhibition; Q07817; GST-Bcl-xL / FITC-Bim BH3 peptide fluorescence polarization; inhibition, % at 10.9 µM; actives 0.7% (n = 320,000); AID 2129;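 active = inhibition above the mean of all tested compounds plus 3 SD, cutoff set per campaign, cut at about 30% in these data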;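 also: inhibitors lower millipolarization by displacing the labeled peptide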
Target sequence (Q07817 whole entry, looked up): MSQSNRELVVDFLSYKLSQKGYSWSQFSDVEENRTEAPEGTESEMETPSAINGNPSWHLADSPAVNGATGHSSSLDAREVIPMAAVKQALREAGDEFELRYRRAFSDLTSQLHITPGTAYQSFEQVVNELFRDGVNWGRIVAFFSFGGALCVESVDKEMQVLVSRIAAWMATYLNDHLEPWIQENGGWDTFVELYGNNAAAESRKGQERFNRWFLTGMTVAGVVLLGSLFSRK
E coli Lon conf: E. coli Lon inhibition confirmation. shares compounds with E coli Lon inh. purified E. coli Lon, fluorescence polarization. inhibition, % at 7.94 µM. actives 31% (n = 1,400). AID 602230; in the data active = inhibition above about 16%
Each line names hits and unclear results; the compound was inactive in the other large screens (follow-up assays come after a bar, where shown). Rows were chosen to be rich in hits. Some 1.4% of all compounds tested hit in one or more screens of this group.

O=C1C(=Cc2cccn2-c2ccccc2)C(=O)c2ccccc21	GLD-1 TGE inh 105.0, MCL1-BIM inh 42.2, E coli Lon inh 61.5, MEX-5 binding inconclusive, Bcl-xL primary 40.8 | E coli Lon conf 38.8
O=C(CCCC(=O)N/N=C\c1ccccn1)N/N=C\c1ccccn1	none
Cc1ccc(NC(=O)N(Cc2ccc3c(c2)OCO3)Cc2cc3cc4c(cc3[nH]c2=O)OCCO4)cc1	E coli Lon inh 15 | E coli Lon conf inactive
Cc1c(C2Nc3ccccc3NC3=C2C(=O)CC(C)(C)C3)cnn1C (stereo not given)	E coli Lon inh 144 | E coli Lon conf inactive
O=S(=O)(Nc1ncccn1)c1ccc(Nc2ncnc3ccccc23)cc1	E coli Lon inh 20 | E coli Lon conf 81
CCn1nc(Cc2cccc3ccccc23)c(C#N)c1N	none (no result: EBV gp42 block)
CC(C)Cc1nnc(NC(=O)CCC(=O)N2CCC(C)CC2)s1	none (no result: EBV gp42 block)
Cc1cc(Cl)ccc1OC(C)C(=O)NN=C1CCCCCC1 (stereo not given)	E coli Lon inh 21 (no result: EBV gp42 block) | E coli Lon conf inactive
OCC1(Cc2cccc(C(F)(F)F)c2)CCN(Cc2cc3ccccc3o2)CC1	E coli Lon inh 12.3 | E coli Lon conf inactive
Oc1cc(CNC2CCCCC2)c(O)cc1CNC1CCCCC1	E coli Lon inh 45 (no result: EBV gp42 block, GLD-1 TGE inh, MCL1-BIM inh, MEX-5 binding, Bcl-xL primary) | E coli Lon conf 17
CC12CCC(C(=O)NNC(=O)c3ccc(Br)cc3)(OC1=O)C2(C)C (stereo not given)	E coli Lon inh 18 (no result: EBV gp42 block) | E coli Lon conf inactive
CC(=O)Nc1nc2n(n1)C(c1ccc(Cl)cc1)C=C(C)N2 (stereo not given)	none
COc1cccc(C2=CC(c3ccc(OC)c(OC)c3OC)n3nnnc3N2)c1 (stereo not given)	none
CCOC(=O)C1=C(C)NC2=C(C(=O)C(C(=O)OCC)C(c3ccco3)C2)C1c1ccccn1 (stereo not given)	E coli Lon inh 44.4 | E coli Lon conf inactive
Cc1cc2cc(CNS(=O)(=O)c3ccc4ccccc4c3)ccc2n1C	E coli Lon inh 16 | E coli Lon conf inactive
CCOc1ccc(C2Nc3ccccc3NC3=C2C(=O)CC(C)(C)C3)cc1OC (stereo not given)	E coli Lon inh 29 (no result: EBV gp42 block) | E coli Lon conf inactive
CCC(=O)NC(c1cccs1)c1ccc2cccnc2c1O (stereo not given)	E coli Lon inh 21 | E coli Lon conf inactive
Cn1c(=O)c2c(n(C)c1=O)n(C)c(=O)n2C	none (no result: EBV gp42 block, GLD-1 TGE inh, MCL1-BIM inh, MEX-5 binding, Bcl-xL primary)
CCCCc1nc2cc(C(=O)NCc3cc(C)n(C)n3)ccc2o1	none (no result: EBV gp42 block)
NS(=O)(=O)c1ccc(CCNC(=O)COc2ccc3c4c(c(=O)oc3c2)CCC4)cc1	E coli Lon inh 18 (no result: EBV gp42 block) | E coli Lon conf inactive
Cc1ccc(OCC(=O)N/N=C2\CC(=O)CC(C)(C)C2)c(Br)c1	E coli Lon inh 15.2 (no result: EBV gp42 block, GLD-1 TGE inh, MCL1-BIM inh, Bcl-xL primary) | E coli Lon conf inactive
Cc1cc(C)n(CCC(=O)N2CCc3ccccc32)n1	none (no result: EBV gp42 block)
COC(=O)CCC(=O)OC1(C)C(=O)C=C2C=C(C3CC3)N(CCCCO)C=C2C1=O (stereo not given)	none
Cc1c(NC(=O)c2cc(Br)ccc2Cl)cccc1-n1cnnn1	E coli Lon inh 20.4 (no result: EBV gp42 block, MCL1-BIM inh, MEX-5 binding, Bcl-xL primary) | E coli Lon conf inactive
CCCCNc1nc2ccccc2n1CC(=O)Nc1c(C)cccc1CC	E coli Lon inh 25 | E coli Lon conf inactive
CC(C(=O)NCc1ccccn1)c1ccc([N+](=O)[O-])cc1 (stereo not given)	none
Cc1ccc2c(c1)N(CCC(=O)NC1CCCCC1)C(=O)CO2	none (no result: EBV gp42 block)
O=C1/C(=C/c2cccs2)SC(=S)N1NS(=O)(=O)c1ccccc1	none
CC(=O)NC(c1cccc(F)c1)c1nc(-c2cnn(C)c2)cs1 (stereo not given)	none (no result: EBV gp42 block, GLD-1 TGE inh, MCL1-BIM inh, MEX-5 binding, Bcl-xL primary)
COc1cccc(NCc2cc3c(C(C)(C)C)nn(-c4ccccc4)c3[nH]c2=O)c1	none
COc1ccc(NC(=O)c2ccc(S(=O)(=O)N3CC(C)CC(C)C3)cc2)cc1S(N)(=O)=O (stereo not given)	none (no result: EBV gp42 block, MEX-5 binding)
CCN1CCN(CCCN(Cc2cccs2)C(=S)Nc2ccccc2C)CC1	none
Cc1cccc(CCNC(=O)C2CC(O)CN2C(=O)Nc2ccccc2)c1 (stereo not given)	none (no result: EBV gp42 block, GLD-1 TGE inh, MCL1-BIM inh, MEX-5 binding, Bcl-xL primary)
CCCCNC(=O)C1c2ccccc2OCC(=O)N1CCCN1CCOCC1 (stereo not given)	none (no result: EBV gp42 block, GLD-1 TGE inh, MCL1-BIM inh, MEX-5 binding, Bcl-xL primary)
CCC(CC)C(=O)OCC(=O)Nc1cccc([N+](=O)[O-])c1	E coli Lon inh 16 | E coli Lon conf inactive
COc1ccc(C(C#N)=Cc2ccccc2OC)cc1	none (no result: EBV gp42 block, GLD-1 TGE inh, MCL1-BIM inh, MEX-5 binding, Bcl-xL primary)
Cc1ccc2c(c1)c(C)c(C)n2CC(O)Cn1nc(C)c(Br)c1C (stereo not given)	E coli Lon inh 15 | E coli Lon conf 23
COc1ccc(C2=NN(C(=O)/C=C/c3ccccc3)C(c3ccccc3)C2)c(OC(C)=O)c1 (stereo not given)	none
Cc1ccc(S(=O)(=O)C(C#N)c2nc3ccccc3nc2N2CCN(C)CC2)cc1 (stereo not given)	none
COC(=O)c1c(C(=O)OC)c2n(c1C)Cc1ccccc1C2	E coli Lon inh 123.0, MEX-5 binding inconclusive | E coli Lon conf inactive
CCC1(c2ccccc2)NC(=O)N(CC(=O)Nc2ccccc2N2CCCC2)C1=O (stereo not given)	none (no result: EBV gp42 block)
CCC(=O)OCCNc1cc(Sc2nc3ccccc3[nH]2)c2nonc2c1[N+](=O)[O-]	none (no result: MEX-5 binding)
Cc1nn(-c2ccccc2)c2[nH]c(=O)c(CNc3ccc4c(c3)OCCO4)cc12	E coli Lon inh 21 | E coli Lon conf 44
O=C1c2ccccc2C(O)N1Cc1ccc2c(c1)OCO2 (stereo not given)	E coli Lon inh 15 | E coli Lon conf inactive
COc1ccc(NC(=O)CN(C)C(=O)CCc2c[nH]c3ccccc23)cc1	E coli Lon inh 32 (no result: EBV gp42 block) | E coli Lon conf inactive
CC(C)c1ccc(NC(=O)NN2CCOCC2)cc1	none
COc1ccc(CCNC(=O)C(C)SCc2ccccc2)cc1 (stereo not given)	E coli Lon inh 19 | E coli Lon conf inactive
O=C(O)CC(NNC(=O)c1ccccc1)C(=O)Nc1cccc([N+](=O)[O-])c1 (stereo not given)	E coli Lon inh 16 | E coli Lon conf inactive
COCCN(C(=O)c1cccc(OC)c1)c1nnc(-c2ccncc2)s1	none
Cc1ccc(NC(=O)COC(=O)CCc2c[nH]c(=O)[nH]2)cc1	E coli Lon inh 31.0 | E coli Lon conf 52.2
COc1ccc(-n2nc(C(=O)NCC(=O)NCc3ccc(F)cc3)c3ccccc3c2=O)cc1OC	none (no result: EBV gp42 block)
CCOC(=O)N(C)OC(=O)Nc1ccc(Cl)c(Cl)c1	E coli Lon inh 19 | E coli Lon conf 25
CC1CC(=O)c2cnc(NCC3CCCO3)nc2C1 (stereo not given)	E coli Lon inh 16 | E coli Lon conf inactive
N#Cc1ccccc1C[C@H](N)C(=O)NC[C@H]1O[C@@H](n2ccc(N)nc2=O)[C@H](O)[C@@H]1O	none (no result: EBV gp42 block, GLD-1 TGE inh, MCL1-BIM inh, MEX-5 binding, Bcl-xL primary)
CC(C)C(=O)Nc1cccc(COc2ccc(CN(CCc3ccccc3)C(=O)OC(C)(C)C)cc2)c1	none (no result: EBV gp42 block, GLD-1 TGE inh, MCL1-BIM inh, MEX-5 binding, Bcl-xL primary)
COc1cc(C(=O)OCC(=O)N2CCOCC2)c([N+](=O)[O-])cc1OC	E coli Lon inh 18.2 (no result: EBV gp42 block) | E coli Lon conf inactive

Source: PubChem (several laboratories)
